Only some compounds are listed: those with a hit (about 2.4% of all), similar ones and a draw of the others.
POLI inh: blocks human DNA polymerase iota activity | Pol iota fluorescent replication assay, 10 min | Potency, µM (top dose mostly 115 µM), for inactives: top-dose activity, negative = inhibition, hits mostly inhibitors | actives 1% (n = 390,000) | AID 588590
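Fluorescent replication assay read twice, at 0 min and 10 min after adding 50 nM (final) substrate. Enzyme (10 nM) and compounds were first incubated 15 min at room temperature; enzyme-free buffer wells were negative controls.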
FEN1 inh: inhibitors of human flap endonuclease 1; P39748; Recombinant FEN1 flap cleavage, fluorescence, 15 min; Potency, µM (titrated, usually from 114 µM), inactives show at the highest dose activity change, negative = inhibition, hits mostly inhibitors; actives 0.35% (n = 390,000); AID 588795; note: % is set by controls: 0 for no effect and ±100 for the full control effect; nearly all actives have a fitted effect of over 65% in size
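With each library titrated from low to high concentration, compounds met 10 nM FEN1 for 15 min at room temperature before 50 nM substrate was added; readings at 0 and 15 min fed four-parameter Hill curve fits.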
POLB inh: blocks human DNA polymerase beta activity; P06746; Pol beta primer extension/strand displacement, fluorescence kinetic; Potency, µM (doses to about 114 µM), inactives show at the top dose activity change, negative = inhibition, hits mostly inhibitors; actives 1.3% (n = 340,000); AID 485314; note: % is set by controls: 0 for no effect and ±100 for the full control effect
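Values derive from four-parameter Hill fits of normalized kinetic data: reads at 0 and 10 min following addition of 50 nM substrate to 10 nM Pol beta preincubated 15 min with compound.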
Pol eta inh-1: inhibitors of human DNA polymerase eta; actives 1.2% (n = 390,000); Q9Y253; recombinant Pol eta, fluorescent DNA replication assay; Potency, µM (top dose mostly 114 µM), without a hit: top-dose activity change, negative = inhibition, hits mostly inhibitors; note: % is set by controls: 0 for no effect and ±100 for the full control effect
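Pol eta (10 nM) was preincubated with compounds for 15 min at room temperature, after which fluorescent replication substrate (50 nM final) was added to start the reaction. Fluorescence was read kinetically at 0 and 10 min.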
Pol kappa inh-1: DNA polymerase kappa (human) inhibition; purified Pol kappa, fluorescent DNA synthesis assay, 10 min; Potency, µM (top dose mostly 107 µM), inactives show top-dose activity, negative = inhibition, most hits filed as inhibitors; actives 0.53% (n = 400,000); note: % is set by controls: 0 for no effect and ±100 for the full control effect
Target sequence (Q9UBT6 whole entry, looked up): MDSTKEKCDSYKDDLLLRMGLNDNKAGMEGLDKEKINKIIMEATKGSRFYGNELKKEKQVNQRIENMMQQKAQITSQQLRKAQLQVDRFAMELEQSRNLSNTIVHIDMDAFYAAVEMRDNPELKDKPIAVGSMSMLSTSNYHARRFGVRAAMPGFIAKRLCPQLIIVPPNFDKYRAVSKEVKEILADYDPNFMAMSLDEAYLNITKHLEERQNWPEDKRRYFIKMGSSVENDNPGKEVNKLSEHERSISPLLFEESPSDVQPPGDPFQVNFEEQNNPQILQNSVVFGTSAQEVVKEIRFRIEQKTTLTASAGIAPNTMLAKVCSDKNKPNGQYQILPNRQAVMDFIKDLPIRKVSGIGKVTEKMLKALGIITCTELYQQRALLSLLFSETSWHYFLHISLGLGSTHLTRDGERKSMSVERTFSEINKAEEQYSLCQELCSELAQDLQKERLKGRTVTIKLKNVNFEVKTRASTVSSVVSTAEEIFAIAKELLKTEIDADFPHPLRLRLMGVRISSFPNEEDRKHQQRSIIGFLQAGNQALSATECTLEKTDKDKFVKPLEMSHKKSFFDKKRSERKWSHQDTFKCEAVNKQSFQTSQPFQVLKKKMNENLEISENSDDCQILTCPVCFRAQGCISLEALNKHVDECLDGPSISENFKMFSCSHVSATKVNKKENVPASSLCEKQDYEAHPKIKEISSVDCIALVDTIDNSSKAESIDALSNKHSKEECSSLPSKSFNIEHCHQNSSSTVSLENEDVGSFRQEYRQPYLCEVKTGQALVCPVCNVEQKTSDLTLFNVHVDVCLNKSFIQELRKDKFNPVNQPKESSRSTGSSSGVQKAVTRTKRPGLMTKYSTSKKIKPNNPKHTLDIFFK
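Here, compound and 10 nM enzyme are combined for 15 min at room temperature; adding 50 nM substrate (final) starts DNA synthesis, tracked by fluorescence at 0 and 10 min against buffer-only wells.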
WRN helicase inh: blocks human WRN helicase; WRN helicase unwinding, fluorescent forked duplex, kinetic; Potency, µM (series often up to 114 µM), for the others: at the highest dose activity change, negative = inhibition, actives largely listed as inhibitors; actives 0.46% (n = 360,000); Q14191; note: % is set by controls: 0 for no effect and ±100 for the full control effect; nearly all actives have a fitted effect of over 55% in size
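WRN at 20 nM final was preincubated with compound for 15 min at room temperature; reaction started with 100 nM forked duplex oligonucleotide carrying fluorophore and quencher plus 2 mM ATP (final). Unwinding followed kinetically by red fluorescence (ex 525/em 598 nm).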
Pol kappa inh-2: confirmation of human DNA polymerase kappa inhibitors | Potency, µM, usual class: inhibitors | actives 76% (n = 920) | shares compounds with Pol eta inh-1 | AID 720501 | purified Pol-kappa, fluorescent strand-displacement substrate
Pol eta inh-2: confirmation of human DNA polymerase eta inhibitors; Pol eta primer extension, TAMRA/BHQ fluorescence, 10 min; shares compounds with Pol eta inh-1; Potency, µM, hits mostly inhibitors; actives 64% (n = 2,600)
* = called active by the depositor; ? = inconclusive; . = no result shown; [ ] = remark or other dose. Calls come from the whole dose curve; as a rule, active = well fitted curve in the direction sought with a large enough effect; inconclusive = small, poorly fitted or top-dose-only effect, or another doubt; inactive = no such curve, though single readings can be large; an effect the other way counts as inactive or inconclusive. Potency is the fitted concentration of half-maximal effect.

SMILES	POLI inh	FEN1 inh	POLB inh	Pol eta inh-1	Pol kappa inh-1	WRN helicase inh	Pol eta inh-2	others
O=C(O)CN1C(=O)/C(=C/C=C/c2ccccc2)SC1=S	?	-1%	-23%	-22%	-39%	-1%	.
c1coc(-c2nc3ccccc3nc2-c2ccco2)c1	?	-28%	18µM*	50µM*	?	?	?
O=C(CCC(=O)N1CCN(c2ccccn2)CC1)c1cccs1	4%	0%	.	-19%	-7%	-23%	.
CCNC(=O)C1CCCN(C(=O)C(c2ccccc2)c2ccccc2)CC1 (configuration not stated)	.	.	.	.	.	-6%	.
COc1cc(/C=C2\NC(=S)NC2=O)ccc1OCc1cccc(C(=O)O)c1	?	-26%	?	22µM*	?	?	38*	Pol kappa inh-2=21*
CC(C)C1Nc2ccc(C(=O)O)cc2C2C=CCC21 (configuration not stated)	?	?	13µM*	20µM*	?	50µM*	27*
COc1ccc(/C=C/C(=O)O)cc1S(=O)(=O)NC1CCS(=O)(=O)C1 (configuration not stated)	?	0%	?	28µM*	-24%	-6%[11.6 µM]	?	Pol kappa inh-2=67*
C[C@H]1c2cccc(O)c2C(O)=C2C(=O)C3(O)C(O)=C(C(N)=O)C(=O)[C@@H](N(C)C)[C@@H]3[C@@H](O)[C@@H]21 (some centres not stated)	-13%	?	.	-8%	1%	3%	.
COc1c(CC=C(C)C)cc(C2CC(=O)c3c(O)cc(O)cc3O2)c(CC=C(C)C)c1O (configuration not stated)	-25%	?	.	-2%	-5%	-6%	.
COc1ccccc1/C=C1/SC(=O)N(CCC(=O)Nc2ccc(S(=O)(=O)Nc3nccs3)cc2)C1=O	50µM*	?	?	20µM*	-14%	?	?
Cc1c(Cl)cnc(NC(=O)COC(=O)C2CC2)c1Cl	-14%	10%	.	?	-24%	4%[11.6 µM]	.
O=C(NC1CCCCC1)C1c2ccccc2OCC(=O)N1CCc1ccccc1 (configuration not stated)	.	.	.	.	.	-2%	.
O=C(c1ccccc1)c1ccc2nc(Nc3cc(Cl)ccc3O)c3nncn3c2c1	?	7%	-24%	0%	-10%	.	.
N#Cc1c(NC(=O)COC(=O)c2ccc(O)cc2O)sc2c1CCC2	?	-12%	.	20µM*	79µM*	-12%[11.6 µM]	?
CCCCSc1ccc2nc(-c3ccc(C#N)cc3)cn2c1	2%	-14%	4%	-6%	-16%	-11%	.
CSc1ccccc1NC(=O)COc1ccc(Cl)cc1Cl	-2%	-2%	17%[57.1 µM]	-28%	-8%	?	.
O=C(O)c1ccccc1-c1ccccc1C(=O)Nc1ccc2c(c1)oc(=O)c1ccccc12	.	.	.	5%	.	-24%	.
CC(C)(C)n1ncc2c(=O)n(Cc3ccccc3Cl)cnc21	2%	9%	.	.	1%	.	.
O=C(COc1ccccc1F)Nc1nnc(SCc2cc(=O)c3ccccc3[nH]2)s1	-7%	9%	-1%	-1%	-8%[60.1 µM]	.	.
c1csc(Cc2nn3c(-c4n[nH]c5c4CCC5)nnc3s2)c1	?	-5%	28µM*	11µM*	-33%	-36%	?
O=C(COc1ccc(Cl)cc1Cl)NC(=S)Nc1ccccc1C(=O)O	.	.	-1%	.	.	.	.
O=C(O)CC(C(=O)O)c1ccc(OCCCCOc2ccc(C(CC(=O)O)C(=O)O)cc2)cc1 (configuration not stated)	79µM*	8%	?	18µM*	79µM*	-14%[11.6 µM]	9.5*	Pol kappa inh-2=9.5*
O=C(O)c1ccc(N2CCCCC2)cc1O	18%	18%	3%	-17%	0%	-7%	.
COc1ccc(/C=C/C(=O)O)cc1S(=O)(=O)NCc1ccco1	?	-8%	?	56µM*	-21%	-3%	67*
O=C(O)c1cccc(NC(=O)c2cccc(S(=O)(=O)Nc3cccc(C(=O)O)c3)c2)c1	6%	1%	0%	14%	-4%[60.1 µM]	.	.
SMILES	POLI inh	FEN1 inh	POLB inh	Pol eta inh-1	Pol kappa inh-1	WRN helicase inh	Pol eta inh-2	others
COc1ccc(C(=O)CSc2cc(C)[nH]c(=O)n2)cc1	?	-12%	5.6µM*	20µM*	79µM*	-3%[11.6 µM]	?
Cc1ccnc(NC(=O)COC(=O)c2ccc(F)cc2F)n1	?	16%	1%	45µM*	-44%	-21%	?
CCN1CCN(Cc2ccc(NC(=O)c3ccc(C)c(NC(=O)c4ccno4)c3)cc2C(F)(F)F)CC1	13%	-2%	-10%	2%	22%	-2%	.
COc1ccc(NC(=O)Cn2cc(S(=O)(=O)Cc3ccc(F)cc3)c3ccccc32)cc1OC	?	-3%	-25%	50µM*	-20%	.	.	Pol kappa inh-2=?
COc1cccc(-n2c(C)cc(/C=C3/C(=N)N4C(=NC3=O)SN=C4S(C)(=O)=O)c2C)c1	?	-15%	4%	18µM*	-26%	-18%[57.1 µM]	?
CCc1ccc(N=C2NC(=O)/C(=C/c3ccc(OCC(=O)O)cc3)S2)cc1	?	?	40µM*	45µM*	?	?	.	Pol kappa inh-2=?
Oc1c(Br)cc(C=Nc2ccc3nc(-c4ccccc4)[nH]c3c2)c(O)c1Br	?	40µM*	?	14µM*	50µM*	?	30*	Pol kappa inh-2=9.5*
CNCc1nc(-c2ccc[nH]2)c2cc(Cl)ccc2n1	19%	?	.	.	6%	.	.
CC(/C=C1\SC(=S)N(CCC(=O)Nc2cccc(C(=O)O)c2)C1=O)=C\c1ccccc1	-12%	-11%	?	?	-14%	79µM*	?	Pol kappa inh-2=?
CC1CC[C@@]2(C(=O)O)CC[C@]3(C)C(=CCC4[C@@]5(C)CCC(O)C(C)(C)C5CC[C@@]43C)C2C1C (some centres not stated)	.	.	.	.	-10%[60.1 µM]	.	.
COc1ccc2cc([S+]([O-])Cc3ncc(C)c(OC)c3C)nc2c1	.	.	.	.	4%[60.1 µM]	.	.
CCn1c(NCc2cccc(Cl)c2)nc2ccccc21	20%	-21%	20%	-11%	-4%	.	.
COc1cc(/C=C/C(=O)O)cc(S(=O)(=O)NC2CCCC2)c1OC	9%	1%	-1%	-13%	-8%	-1%	.
